Assay results taken from PMC12864922, “TDP-43 directly inhibits mRNA accumulation in neurites through modulation of mRNA stability”.
Whole data set: some 9,900 sequences, median “r (bound/input frequency ratio)” near 0.7, cut for the highest 2% near 6.5. What follows is part of a selection rich in the highest values, with near analogues and random picks from the rest.

B1: ENSMUSG00000032194.214|Kank2 (ssRNA)
RNA: GGGAGUUCUACAGUCCGACGAUCGCUUCGAUAUCCGCAUGCUAUUGUUGUUGUUUCUUUGUUUCUUUUCUUCAUAAAGAAGAAAAAGGAAACAACUUCUAGAUGUGCCUUGCGAUAGGGAGGACUUUGUCCUCUCAAGUCUCCCUGUCGUAUCCAGAUCACAGCUGAACCCACUGGGCCUUGGCGCCAAACCUCAGCAGGGCAGCAUUGAGACUCAUGGACUAAAGGAAAGUGUUCACUCUUCUAGACAAGUGGGUCUCUUGGUUUGAUGGAGUCUUACUCCGCUUGAGUUUUGUAGAAGGGGCUCUUGCGGUCGCACUAGUGUGGAAUUCUCGGGUGUCAAGG
B2: ENSMUSG00000029636.67|Wasf3|73:79;237:241 (ssRNA)
RNA: GGGAGUUCUACAGUCCGACGAUCGCUUCGAUAUCCGCAUGCUACCAUCCUGAUUUGGUGGGCUUGCCACGUAUCUGCGCAGCUGCCCCACGUCAGCUCUCUGCAAGAUCACUGGCACACACACUCAGUGAUGUCUUCCAACCAGUGGGUGAUACGUUUUCCUGUUUCUUCCCUUUGCAAAUUGAAUUCCAGGUAGAUAUGGUUGUAGAGGGGAAAGUUUAACAAAUCAGAAUGAAAUGUUUGUCUGUUUGCACACUGGGCCUGGUGGCCUCCAAGGAAAACACAACGAUCGUUUGCUUUCUCUCUCUUGCGGUCGCACUAGUGUGGAAUUCUCGGGUGUCAAGG
B3: ENSMUSG00000061578.1419|Ksr2|3:7;229:233 (ssRNA)
RNA: GGGAGUUCUACAGUCCGACGAUCGCUUCGAUAUCCGCAUGCUAAUCAUACAUCUUGAUUCUCCAUUUUCCUUCUGGACCACAUGUCUCUUCCUUUUCCUUUUUAGAUCUGUCUUGCUCUCUGUCUCUCUCACUCAUUGCCAACAUGUUGCUGGGAAAGAAUAUUUGAUUUAGAUGCCAAUCAGGAAGGCAAGUAGGAUGGAUGGAUGAGUGAGUGGAUAGGUAGGUAUAUAAAUGGAUGGAUGGGUGAUGGAUGGGUAAAUGAAUGGAUAGCAUACUGAAUGAAUGGAUGAUGGAUGAAUGGACUCUUGCGGUCGCACUAGUGUGGAAUUCUCGGGUGUCAAGG
B4: ENSMUSG00000029636.441|Wasf3 (ssRNA)
RNA: GGGAGUUCUACAGUCCGACGAUCGCUUCGAUAUCCGCAUGCUAGUGGAUGGUUGAGUGGGUGGAUUCAUGAUGGAUGGAUGGAUGGAUGGAUGGAUGGAUGGAUGGAUGAGUGGAUGGAUAAUAGGUUGAUGGGUGGAUAGGUAGAUGAGUGAAUAGAUAGAUAUAGAUCAGUGGGAGGAUUGGAAAGUAGGUGAAUGAAUGGAUGGCAGAUAGAUGGAUCAAUUACAGAUGGAUGGAUGCAUGGAAUAGAUAGGUGGAUGGGUGGUGGCUAGAAGGUGCCUGAGUCUGCACAUCACUGCACUCUCUUGCGGUCGCACUAGUGUGGAAUUCUCGGGUGUCAAGG
B5: ENSMUSG00000029636.439|Wasf3 (ssRNA)
RNA: GGGAGUUCUACAGUCCGACGAUCGCUUCGAUAUCCGCAUGCUAGGAUGAUAGGUGGUGGAUGGUUGAGUGGGUGGAUUCAUGAUGGAUGGAUGGAUGGAUGGAUGGAUGGAUGGAUGGAUGAGUGGAUGGAUAAUAGGUUGAUGGGUGGAUAGGUAGAUGAGUGAAUAGAUAGAUAUAGAUCAGUGGGAGGAUUGGAAAGUAGGUGAAUGAAUGGAUGGCAGAUAGAUGGAUCAAUUACAGAUGGAUGGAUGCAUGGAAUAGAUAGGUGGAUGGGUGGUGGCUAGAAGGUGCCUGAGUCUGCACUCUUGCGGUCGCACUAGUGUGGAAUUCUCGGGUGUCAAGG
B6: ENSMUSG00000029636.446|Wasf3 (ssRNA)
RNA: GGGAGUUCUACAGUCCGACGAUCGCUUCGAUAUCCGCAUGCUAGAUGGAUGGAUGGAUGGAUGGAUGGAUGGAUGGAUGAGUGGAUGGAUAAUAGGUUGAUGGGUGGAUAGGUAGAUGAGUGAAUAGAUAGAUAUAGAUCAGUGGGAGGAUUGGAAAGUAGGUGAAUGAAUGGAUGGCAGAUAGAUGGAUCAAUUACAGAUGGAUGGAUGCAUGGAAUAGAUAGGUGGAUGGGUGGUGGCUAGAAGGUGCCUGAGUCUGCACAUCACUGCACUGAGAAGGCAAAUGAGUACAUUAUACUAUUACUCUUGCGGUCGCACUAGUGUGGAAUUCUCGGGUGUCAAGG
B7: ENSMUSG00000029636.443|Wasf3 (ssRNA)
RNA: GGGAGUUCUACAGUCCGACGAUCGCUUCGAUAUCCGCAUGCUAGUGGGUGGAUUCAUGAUGGAUGGAUGGAUGGAUGGAUGGAUGGAUGGAUGGAUGAGUGGAUGGAUAAUAGGUUGAUGGGUGGAUAGGUAGAUGAGUGAAUAGAUAGAUAUAGAUCAGUGGGAGGAUUGGAAAGUAGGUGAAUGAAUGGAUGGCAGAUAGAUGGAUCAAUUACAGAUGGAUGGAUGCAUGGAAUAGAUAGGUGGAUGGGUGGUGGCUAGAAGGUGCCUGAGUCUGCACAUCACUGCACUGAGAAGGCAAAUCUCUUGCGGUCGCACUAGUGUGGAAUUCUCGGGUGUCAAGG
B8: ENSMUSG00000029636.451|Wasf3 (ssRNA)
RNA: GGGAGUUCUACAGUCCGACGAUCGCUUCGAUAUCCGCAUGCUAUGGAUGAGUGGAUGGAUAAUAGGUUGAUGGGUGGAUAGGUAGAUGAGUGAAUAGAUAGAUAUAGAUCAGUGGGAGGAUUGGAAAGUAGGUGAAUGAAUGGAUGGCAGAUAGAUGGAUCAAUUACAGAUGGAUGGAUGCAUGGAAUAGAUAGGUGGAUGGGUGGUGGCUAGAAGGUGCCUGAGUCUGCACAUCACUGCACUGAGAAGGCAAAUGAGUACAUUAUACUAUUAGCACCAAACCCCAAGCUUCAGUAUUUAGAUCUCUUGCGGUCGCACUAGUGUGGAAUUCUCGGGUGUCAAGG
B9: ENSMUSG00000029636.449|Wasf3 (ssRNA)
RNA: GGGAGUUCUACAGUCCGACGAUCGCUUCGAUAUCCGCAUGCUAUGGAUGGAUGGAUGGAUGAGUGGAUGGAUAAUAGGUUGAUGGGUGGAUAGGUAGAUGAGUGAAUAGAUAGAUAUAGAUCAGUGGGAGGAUUGGAAAGUAGGUGAAUGAAUGGAUGGCAGAUAGAUGGAUCAAUUACAGAUGGAUGGAUGCAUGGAAUAGAUAGGUGGAUGGGUGGUGGCUAGAAGGUGCCUGAGUCUGCACAUCACUGCACUGAGAAGGCAAAUGAGUACAUUAUACUAUUAGCACCAAACCCCAAGCUUCUCUUGCGGUCGCACUAGUGUGGAAUUCUCGGGUGUCAAGG
B10: ENSMUSG00000029636.445|Wasf3 (ssRNA)
RNA: GGGAGUUCUACAGUCCGACGAUCGCUUCGAUAUCCGCAUGCUAAUGAUGGAUGGAUGGAUGGAUGGAUGGAUGGAUGGAUGGAUGAGUGGAUGGAUAAUAGGUUGAUGGGUGGAUAGGUAGAUGAGUGAAUAGAUAGAUAUAGAUCAGUGGGAGGAUUGGAAAGUAGGUGAAUGAAUGGAUGGCAGAUAGAUGGAUCAAUUACAGAUGGAUGGAUGCAUGGAAUAGAUAGGUGGAUGGGUGGUGGCUAGAAGGUGCCUGAGUCUGCACAUCACUGCACUGAGAAGGCAAAUGAGUACAUUAUACUCUUGCGGUCGCACUAGUGUGGAAUUCUCGGGUGUCAAGG
B11: ENSMUSG00000029636.438|Wasf3 (ssRNA)
RNA: GGGAGUUCUACAGUCCGACGAUCGCUUCGAUAUCCGCAUGCUAGUGAAUGGAUGAUAGGUGGUGGAUGGUUGAGUGGGUGGAUUCAUGAUGGAUGGAUGGAUGGAUGGAUGGAUGGAUGGAUGGAUGAGUGGAUGGAUAAUAGGUUGAUGGGUGGAUAGGUAGAUGAGUGAAUAGAUAGAUAUAGAUCAGUGGGAGGAUUGGAAAGUAGGUGAAUGAAUGGAUGGCAGAUAGAUGGAUCAAUUACAGAUGGAUGGAUGCAUGGAAUAGAUAGGUGGAUGGGUGGUGGCUAGAAGGUGCCUGAGCUCUUGCGGUCGCACUAGUGUGGAAUUCUCGGGUGUCAAGG
B12: ENSMUSG00000029636.440|Wasf3 (ssRNA)
RNA: GGGAGUUCUACAGUCCGACGAUCGCUUCGAUAUCCGCAUGCUAUAGGUGGUGGAUGGUUGAGUGGGUGGAUUCAUGAUGGAUGGAUGGAUGGAUGGAUGGAUGGAUGGAUGGAUGAGUGGAUGGAUAAUAGGUUGAUGGGUGGAUAGGUAGAUGAGUGAAUAGAUAGAUAUAGAUCAGUGGGAGGAUUGGAAAGUAGGUGAAUGAAUGGAUGGCAGAUAGAUGGAUCAAUUACAGAUGGAUGGAUGCAUGGAAUAGAUAGGUGGAUGGGUGGUGGCUAGAAGGUGCCUGAGUCUGCACAUCACCUCUUGCGGUCGCACUAGUGUGGAAUUCUCGGGUGUCAAGG
B13: ENSMUSG00000029636.442|Wasf3 (ssRNA)
RNA: GGGAGUUCUACAGUCCGACGAUCGCUUCGAUAUCCGCAUGCUAGGUUGAGUGGGUGGAUUCAUGAUGGAUGGAUGGAUGGAUGGAUGGAUGGAUGGAUGGAUGAGUGGAUGGAUAAUAGGUUGAUGGGUGGAUAGGUAGAUGAGUGAAUAGAUAGAUAUAGAUCAGUGGGAGGAUUGGAAAGUAGGUGAAUGAAUGGAUGGCAGAUAGAUGGAUCAAUUACAGAUGGAUGGAUGCAUGGAAUAGAUAGGUGGAUGGGUGGUGGCUAGAAGGUGCCUGAGUCUGCACAUCACUGCACUGAGAAGCUCUUGCGGUCGCACUAGUGUGGAAUUCUCGGGUGUCAAGG
B14: ENSMUSG00000029636.444|Wasf3 (ssRNA)
RNA: GGGAGUUCUACAGUCCGACGAUCGCUUCGAUAUCCGCAUGCUAGGAUUCAUGAUGGAUGGAUGGAUGGAUGGAUGGAUGGAUGGAUGGAUGAGUGGAUGGAUAAUAGGUUGAUGGGUGGAUAGGUAGAUGAGUGAAUAGAUAGAUAUAGAUCAGUGGGAGGAUUGGAAAGUAGGUGAAUGAAUGGAUGGCAGAUAGAUGGAUCAAUUACAGAUGGAUGGAUGCAUGGAAUAGAUAGGUGGAUGGGUGGUGGCUAGAAGGUGCCUGAGUCUGCACAUCACUGCACUGAGAAGGCAAAUGAGUACCUCUUGCGGUCGCACUAGUGUGGAAUUCUCGGGUGUCAAGG
B15: ENSMUSG00000029636.450|Wasf3 (ssRNA)
RNA: GGGAGUUCUACAGUCCGACGAUCGCUUCGAUAUCCGCAUGCUAGAUGGAUGGAUGAGUGGAUGGAUAAUAGGUUGAUGGGUGGAUAGGUAGAUGAGUGAAUAGAUAGAUAUAGAUCAGUGGGAGGAUUGGAAAGUAGGUGAAUGAAUGGAUGGCAGAUAGAUGGAUCAAUUACAGAUGGAUGGAUGCAUGGAAUAGAUAGGUGGAUGGGUGGUGGCUAGAAGGUGCCUGAGUCUGCACAUCACUGCACUGAGAAGGCAAAUGAGUACAUUAUACUAUUAGCACCAAACCCCAAGCUUCAGUAUCUCUUGCGGUCGCACUAGUGUGGAAUUCUCGGGUGUCAAGG

These binders were tested against TDP-43 (Homo sapiens, UniProt Q13148 1-414) (assay: RNA Bind-n-Seq with designed 260-mer pool; 25 mM Tris-HCl, 150 mM KCl, 3 mM MgCl2, BSA (printed 500 mg/mL), 20 units/mL SUPERase IN; pH not stated; 500 nM RNA pool, 1 h, 4 C; TDP-43 5, 50, 500 nM; high values mean tight binding). Settings: protein: recombinant; tags: SBP (GST cleaved off with PreScission; pGEX-GST-SBP).
TDP-43, sequence (Q13148 whole entry): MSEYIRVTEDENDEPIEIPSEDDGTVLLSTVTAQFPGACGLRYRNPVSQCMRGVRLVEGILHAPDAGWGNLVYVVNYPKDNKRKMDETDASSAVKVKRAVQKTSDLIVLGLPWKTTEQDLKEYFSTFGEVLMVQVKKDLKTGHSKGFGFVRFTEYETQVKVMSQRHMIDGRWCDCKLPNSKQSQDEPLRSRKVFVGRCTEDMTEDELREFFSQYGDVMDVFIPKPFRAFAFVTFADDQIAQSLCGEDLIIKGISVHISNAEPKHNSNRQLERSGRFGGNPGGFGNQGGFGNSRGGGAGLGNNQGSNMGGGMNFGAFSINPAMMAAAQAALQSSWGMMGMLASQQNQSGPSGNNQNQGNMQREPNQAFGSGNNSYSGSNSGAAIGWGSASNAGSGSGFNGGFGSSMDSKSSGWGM
In short: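 The incubation lasted 1 h at 4 °C and used 500 nM of an in vitro-transcribed 260-nt 3′ UTR oligo pool with recombinant SBP-tagged TDP-43 at 5, 50 or 500 nM immobilized on streptavidin beads. It took place in 25 mM Tris-HCl, 150 mM KCl, 3 mM MgCl2, BSA and SUPERase IN. Bound RNA was washed, eluted with biotin, converted to cDNA, PCR-amplified and sequenced to give R, each oligo's normalized abundance in the bound sample divided by that in input. Two independent protein batches provided the duplicates.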

Binder	binding signal
B1	0.273 R (bound/input frequency ratio)
B2	1.65 R (bound/input frequency ratio)
B3	2.26 R (bound/input frequency ratio)
B4	7.11 R (bound/input frequency ratio)
B5	5.9 R (bound/input frequency ratio)
B6	4.56 R (bound/input frequency ratio)
B7	5.07 R (bound/input frequency ratio)
B8	4.65 R (bound/input frequency ratio)
B9	6.51 R (bound/input frequency ratio)
B10	5.13 R (bound/input frequency ratio)
B11	8.37 R (bound/input frequency ratio)
B12	7.49 R (bound/input frequency ratio)
B13	5.86 R (bound/input frequency ratio)
B14	4.6 R (bound/input frequency ratio)
B15	6.13 R (bound/input frequency ratio)
